# Measurements published in article PMC13541613, “GHT-SELEX demonstrates unexpectedly high intrinsic sequence specificity and complex DNA binding of many human transcription factors”.
# How the values were obtained:
# Test in all cases: HT-SELEX; 20 mM HEPES pH 7, 140 mM KCl, 5 mM NaCl, 1 mM K2HPO4, 2 mM MgSO4, 100 uM EGTA, ZnSO4, 0.1% Tween20; room temperature, 1 h; high values mean tight binding
# Conditions in all cases: protein: ivt; tags: eGFP (N-terminal); dsDNA, one strand shown
# ZNF721 full-length = ZNF721 full-length (Homo sapiens, UniProt Q8TF20-2 1-923)
# Method in brief: (§1)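 Tagged transcription factor, expressed in HEK293 lysate or cell-free extract as a full-length protein or DNA-binding-domain fragment, was held on beads. It bound a randomized 40-base DNA library during 1 h at room temperature in low-stringency HEPES/KCl buffer with Tween20. Eluted DNA went through successive PCR cycles and Illumina sequencing of ~3 million 60 bp reads per sample. A higher relative k-mer count in the selected reads denotes tighter binding.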
# ZNF721 DBD1 = ZNF721 DBD1 (Homo sapiens, UniProt Q8TF20-2 29-461)
# Method in brief: as §1
# ZNF721 DBD2 = ZNF721 DBD2 (Homo sapiens, UniProt Q8TF20-2 395-923)
# Method in brief: as §1
# ZNF721 full-length, sequence (Q8TF20 other isoform, or with tags, fused parts or gaps): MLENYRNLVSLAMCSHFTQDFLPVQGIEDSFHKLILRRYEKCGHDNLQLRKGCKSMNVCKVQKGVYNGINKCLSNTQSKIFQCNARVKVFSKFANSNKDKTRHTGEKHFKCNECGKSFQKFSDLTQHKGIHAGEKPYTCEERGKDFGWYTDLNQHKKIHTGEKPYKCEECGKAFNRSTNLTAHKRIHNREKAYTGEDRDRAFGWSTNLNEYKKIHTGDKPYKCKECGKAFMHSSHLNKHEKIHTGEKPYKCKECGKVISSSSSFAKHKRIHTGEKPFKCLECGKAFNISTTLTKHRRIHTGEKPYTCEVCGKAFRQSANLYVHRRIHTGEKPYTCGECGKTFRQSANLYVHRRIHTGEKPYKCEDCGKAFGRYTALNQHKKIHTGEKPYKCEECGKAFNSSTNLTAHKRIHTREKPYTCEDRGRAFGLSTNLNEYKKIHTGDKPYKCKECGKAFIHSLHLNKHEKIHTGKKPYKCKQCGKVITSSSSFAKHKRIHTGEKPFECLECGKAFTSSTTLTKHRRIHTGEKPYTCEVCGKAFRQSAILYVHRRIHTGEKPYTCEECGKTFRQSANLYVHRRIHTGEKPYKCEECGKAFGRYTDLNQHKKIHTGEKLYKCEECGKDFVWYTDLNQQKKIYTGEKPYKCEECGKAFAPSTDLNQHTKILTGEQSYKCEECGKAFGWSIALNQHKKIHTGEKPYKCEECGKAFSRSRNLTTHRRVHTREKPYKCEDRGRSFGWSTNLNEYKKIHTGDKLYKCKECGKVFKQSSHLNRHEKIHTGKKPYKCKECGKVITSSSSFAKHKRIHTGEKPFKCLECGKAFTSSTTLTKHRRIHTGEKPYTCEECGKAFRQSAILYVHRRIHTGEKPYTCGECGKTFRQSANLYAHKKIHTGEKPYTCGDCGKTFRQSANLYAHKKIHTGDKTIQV
# ZNF721 DBD2, sequence (Q8TF20 383-911): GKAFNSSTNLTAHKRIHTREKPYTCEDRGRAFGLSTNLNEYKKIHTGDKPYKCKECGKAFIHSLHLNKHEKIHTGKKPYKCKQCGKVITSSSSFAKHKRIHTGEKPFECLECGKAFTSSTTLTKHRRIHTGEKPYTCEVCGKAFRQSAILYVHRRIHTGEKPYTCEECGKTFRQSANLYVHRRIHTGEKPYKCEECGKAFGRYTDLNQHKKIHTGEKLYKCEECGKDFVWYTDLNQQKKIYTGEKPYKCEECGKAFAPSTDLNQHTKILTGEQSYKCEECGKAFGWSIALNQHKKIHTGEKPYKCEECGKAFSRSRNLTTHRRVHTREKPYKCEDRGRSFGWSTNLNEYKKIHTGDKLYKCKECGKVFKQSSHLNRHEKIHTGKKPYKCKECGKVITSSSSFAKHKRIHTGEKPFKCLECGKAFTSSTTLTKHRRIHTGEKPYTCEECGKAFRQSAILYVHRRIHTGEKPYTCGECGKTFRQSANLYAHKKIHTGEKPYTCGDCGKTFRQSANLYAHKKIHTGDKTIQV
# ZNF721 DBD1, sequence (Q8TF20 17-449): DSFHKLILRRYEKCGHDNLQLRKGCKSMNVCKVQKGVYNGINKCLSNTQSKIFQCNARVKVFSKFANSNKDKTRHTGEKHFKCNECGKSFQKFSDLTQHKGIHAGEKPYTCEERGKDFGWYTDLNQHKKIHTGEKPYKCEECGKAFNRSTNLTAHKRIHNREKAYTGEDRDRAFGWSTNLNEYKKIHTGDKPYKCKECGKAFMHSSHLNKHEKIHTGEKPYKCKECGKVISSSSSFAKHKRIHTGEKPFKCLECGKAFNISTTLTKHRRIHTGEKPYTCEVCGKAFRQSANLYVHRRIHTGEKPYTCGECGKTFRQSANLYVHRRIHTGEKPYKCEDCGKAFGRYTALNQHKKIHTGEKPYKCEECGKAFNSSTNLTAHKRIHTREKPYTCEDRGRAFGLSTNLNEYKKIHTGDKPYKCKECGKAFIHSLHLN
Sequence,binding signal (ZNF721 full-length) [relative 10-mer count],binding signal (ZNF721 DBD1) [relative 10-mer count],binding signal (ZNF721 DBD2) [relative 10-mer count]
CCCCCCCTCC,0.208,0.00982,0.00336
AAAAACAAGC,0.123,0.0116,0.0483
CCCCGCGCCC,0.138,0.00482,0.00228
AAAAAAAAAA,0.186,0.0189,0.0538
ACCTCCCCAC,0.108,0.00422,0.0036
CCCACCGTCC,0.105,0.00449,0.00395
CCCTCCCCTC,0.142,0.00679,0.0129
CCGCCACCCA,0.107,0.00523,0.00276
CCGCACCCCC,0.152,0.00569,0.00156
CACCCCCCAC,0.248,0.0103,0.00527
CGCACCACCC,0.108,0.00381,0.00695
GCCCCTCCCC,0.144,0.00596,0.00551
ACCACCCCGC,0.104,0.00358,0.00252
ACCCACCCAC,0.196,0.00922,0.00887
AAAAAAGGTA,0.109,0.00752,0.0674
CACCCACCGC,0.103,0.00463,0.00455
AAGCAGCGTA,0.162,0.00124,0.201
CAAAAAAGCA,0.259,0.00725,0.17
AGTGTATCCA,0.248,0.11,0.197
CCCCCCCACA,0.124,0.00491,0.00743

Sequence,binding signal (ZNF721 full-length) [relative 10-mer count],binding signal (ZNF721 DBD1) [relative 10-mer count],binding signal (ZNF721 DBD2) [relative 10-mer count]
CCCCCCTCCA,0.13,0.0055,0.0024
AAAAAAGCTG,0.303,0.137,0.00707
AGCATCCCCA,0.136,0.0121,0.0674
AGCGTCTCCT,0.109,0.0353,0.194
CCCTCCCCAC,0.217,0.00977,0.00863
ACCTCCCACC,0.113,0.00578,0.00348
GGGAGGGGGA,0.161,0.00752,0.00395
CCTCCCGCCC,0.161,0.00656,0.00264
CCCCAACCCC,0.283,0.0104,0.00288
ACCACCCCCC,0.211,0.00771,0.00288
CACCCCCCCG,0.131,0.00252,0.003
ATCCCCACCC,0.114,0.00459,0.00515
AAAAAGAAGC,0.126,0.0301,0.0126
CCACCCCCGC,0.203,0.0072,0.00264
AAAACAGTAT,0.105,0.00124,0.155
AGGAAAAAAG,0.114,0.0333,0.0182
CACGCCCACC,0.123,0.00518,0.00947
CCCTCCCTCC,0.178,0.0107,0.0211
ATGGGTGGGG,0.109,0.00427,0.00372
CCACCCCCCC,0.32,0.0122,0.00336

Sequence,binding signal (ZNF721 full-length) [relative 10-mer count],binding signal (ZNF721 DBD1) [relative 10-mer count],binding signal (ZNF721 DBD2) [relative 10-mer count]
CCCCGCTCCC,0.139,0.0044,0.00108
ACCCACCGCC,0.114,0.00482,0.00455
CCACCTCCCA,0.127,0.0061,0.00384
CCATCCACCC,0.109,0.00578,0.00467
CCCGCCCCAC,0.207,0.00784,0.00252
CGGAAAAAAG,0.109,0.023,0.0288
ACCCACCCTC,0.132,0.00541,0.00647
CCTGCCCCCC,0.103,0.00454,0.00132
CCACCCCACC,0.411,0.0178,0.00731
CCCCACACCA,0.118,0.00417,0.00575
CCCACCCCGA,0.132,0.00404,0.00192
CTCCCACCCC,0.224,0.0128,0.00455
CCCACCGCCA,0.13,0.00422,0.00563
CAGCATCCCC,0.143,0.00165,0.154
CCCTCCCACC,0.265,0.0161,0.00755
GCCCCACCCC,0.216,0.00775,0.00599
CCGCCGCCCC,0.169,0.00546,0.00168
CCCCCCAACC,0.194,0.00651,0.00707
CCAACCCCCC,0.169,0.0056,0.00144
CCACCACCAC,0.19,0.00688,0.00647
